Experimental data: PubChem BioAssay AID1159580 (chemical genetic matrix, 2015)
About 2,000 (36%) of roughly 5,500 compounds were called active. Not shown: some 18% with an inconclusive outcome. Rule as the data show it: active = normalized growth mostly below about 0.91 (no sharp cut-off); inconclusive = no clear call, values can overlap the other calls; inactive = mostly above about 0.92. Some of the results follow.

Test: chemical genetic growth profiling, strain panel (AID 1159580);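 also: tested at 20 µM; growth read once vehicle control cultures reached saturation at 30 °C; 1 = growth at the plate median or of vehicle wells; lower values mean less growth of the strain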
Settings: growth OD

Measured: normalized growth

N[C@H](Cc1ccccc1)C(=O)O
inactive: S. cerevisiae deletion strains, locus YJR043C, strain POL32, hits give low values 1.01 | S. cerevisiae deletion strains, locus YJR066W, strain TOR1, hits give low values 0.943 | S. cerevisiae deletion strains, locus YKL009W, strain mrt4, hits give low values 1.01 | S. cerevisiae deletion strains, locus YKL068W, hits give low values 1.01 | S. cerevisiae deletion strains, locus YKL085W, strain MDH1 (second series), hits give low values 1.01 | S. cerevisiae deletion strains, locus YKL085W, strain MDH1, hits give low values 1.01 | S. cerevisiae deletion strains, locus YKL160W, strain elf1, hits give low values 1.04 | S. cerevisiae deletion strains, locus YKL190W, strain CNB1, hits give low values 1.02 | S. cerevisiae deletion strains, locus YKR001C, strain vps1, hits give low values 0.997 | S. cerevisiae deletion strains, locus YKR026C, strain gcn3, hits give low values 0.988 | S. cerevisiae deletion strains, locus YKR091W, strain srl3, hits give low values 1 | S. cerevisiae deletion strains, locus YLL001W, strain dnm1, hits give low values 0.973 | S. cerevisiae deletion strains, locus YLL026W, hits give low values 0.984 | S. cerevisiae deletion strains, locus YLL041C, strain sdh2, hits give low values 1 | S. cerevisiae deletion strains, locus YLR027C, strain aat2, hits give low values 1 | S. cerevisiae deletion strains, locus YLR039C, strain RIC1, hits give low values 1.02 | S. cerevisiae deletion strains, locus YLR058C, strain SHM2, hits give low values 1.02 | S. cerevisiae deletion strains, locus YLR102C, strain apc9, hits give low values 0.995 | S. cerevisiae deletion strains, locus YLR113W, strain HOG1, hits give low values 1.05 | S. cerevisiae deletion strains, locus YLR221C, strain rsa3, hits give low values 0.975 | S. cerevisiae deletion strains, locus YLR258W, strain gsy2, hits give low values 1.03 | S. cerevisiae deletion strains, locus YLR262C, strain YPT6 (second series), hits give low values 0.987 | S. cerevisiae deletion strains, locus YLR262C, strain YPT6, hits give low values 1.04 | S. cerevisiae deletion strains, locus YLR268W, strain sec22, hits give low values 0.994 | S. cerevisiae deletion strains, locus YLR320W, strain mms22, hits give low values 0.949 | S. cerevisiae deletion strains, locus YLR330W, strain CHS5, hits give low values 1.02 | S. cerevisiae deletion strains, locus YLR342W, strain FKS1 (second series), hits give low values 1 | S. cerevisiae deletion strains, locus YLR342W, strain FKS1, hits give low values 1.02 | S. cerevisiae deletion strains, locus YLR357W, strain rsc2, hits give low values 1.01 | S. cerevisiae deletion strains, locus YLR370C, strain arc18, hits give low values 1 | S. cerevisiae deletion strains, locus YLR371W, strain rom2, hits give low values 0.982 | S. cerevisiae deletion strains, locus YLR384C, strain iki3, hits give low values 0.991 | S. cerevisiae deletion strains, locus YLR418C, strain cdc73, hits give low values 0.975 | S. cerevisiae deletion strains, locus YML016C, strain PPZ1, hits give low values 1.01 | S. cerevisiae deletion strains, locus YML032C, strain rad52, hits give low values 0.986 | S. cerevisiae deletion strains, locus YML120C, strain ndi1, hits give low values 0.987 | S. cerevisiae deletion strains, locus YML124C, strain tub3, hits give low values 0.997 | S. cerevisiae deletion strains, locus YMR058W, strain fet3, hits give low values 0.987 | S. cerevisiae deletion strains, locus YMR078C, strain ctf18, hits give low values 1 | S. cerevisiae deletion strains, locus YMR125W, strain sto1, hits give low values 1 | S. cerevisiae deletion strains, locus YMR129W, hits give low values 0.978 | S. cerevisiae deletion strains, locus YMR205C, strain PFK2, hits give low values 0.985 | S. cerevisiae deletion strains, locus YMR223W, strain ubp8, hits give low values 1.01 | S. cerevisiae deletion strains, locus YMR231W, strain pep5, hits give low values 0.984 | S. cerevisiae deletion strains, locus YMR263W, strain SAP30, hits give low values 1.01 | S. cerevisiae deletion strains, locus YMR307W, strain GAS1, hits give low values 1.01 | S. cerevisiae deletion strains, locus YNL067W, strain RPL9B, hits give low values 1.02 | S. cerevisiae deletion strains, locus YNL071W, strain lat1, hits give low values 0.983 | S. cerevisiae deletion strains, locus YNL128W, strain TEP1, hits give low values 1.02 | S. cerevisiae deletion strains, locus YNL153C, strain GIM3, hits give low values 1.03 | S. cerevisiae deletion strains, locus YNL183C, strain NPR1, hits give low values 0.988 | S. cerevisiae deletion strains, locus YNL209W, strain ssb2, hits give low values 1.02 | S. cerevisiae deletion strains, locus YNL233W, strain BNI4, hits give low values 1.01 | S. cerevisiae deletion strains, locus YNL248C, strain rpa49, hits give low values 1 | S. cerevisiae deletion strains, locus YNL250W, strain rad50, hits give low values 1 | S. cerevisiae deletion strains, locus YNL271C, strain bni1, hits give low values 1.01 | S. cerevisiae deletion strains, locus YNL298W, strain CLA4, hits give low values 1.02 | S. cerevisiae deletion strains, locus YNL307C, strain MCK1, hits give low values 0.993 | S. cerevisiae deletion strains, locus YNL322C, strain KRE1 (second series), hits give low values 1.03 | S. cerevisiae deletion strains, locus YNR049C, strain mso1, hits give low values 1 | S. cerevisiae deletion strains, locus YNR052C, strain pop2, hits give low values 1.01 | S. cerevisiae deletion strains, locus YOL006C, strain TOP1, hits give low values 1.03 | S. cerevisiae deletion strains, locus YOL012C, strain htz1 2.29 | S. cerevisiae deletion strains, locus YOL147C, strain pex11, hits give low values 1.01 | S. cerevisiae deletion strains, locus YOR001W, strain rrp6, hits give low values 0.943 | S. cerevisiae deletion strains, locus YOR061W, strain CKA2, hits give low values 1.02 | S. cerevisiae deletion strains, locus YOR069W, strain VPS5, hits give low values 1.01 | S. cerevisiae deletion strains, locus YOR070C, strain gyp1, hits give low values 0.983 | S. cerevisiae deletion strains, locus YOR080W, strain dia2, hits give low values 0.988 | S. cerevisiae deletion strains, locus YOR083W, strain WHI5, hits give low values 0.991 | S. cerevisiae deletion strains, locus YOR106W, strain vam3, hits give low values 1.03 | S. cerevisiae deletion strains, locus YOR136W, strain idh2, hits give low values 1 | S. cerevisiae deletion strains, locus YOR144C, strain elg1, hits give low values 0.999 | S. cerevisiae deletion strains, locus YOR184W, strain ser1, hits give low values 0.994 | S. cerevisiae deletion strains, locus YOR231W, strain MKK1, hits give low values 1.08 | S. cerevisiae deletion strains, locus YOR265W, strain rbl2, hits give low values 0.992 | S. cerevisiae deletion strains, locus YOR270C, strain vph1, hits give low values 0.986 | S. cerevisiae deletion strains, locus YOR290C, strain snf2, hits give low values 1.02 | S. cerevisiae deletion strains, locus YOR316C, strain cot1, hits give low values 1 | S. cerevisiae deletion strains, locus YPL051W, strain arl3, hits give low values 1.01 | S. cerevisiae deletion strains, locus YPL078C, strain atp4, hits give low values 1.03 | S. cerevisiae deletion strains, locus YPL106C, strain sse1, hits give low values 1.03 | S. cerevisiae deletion strains, locus YPL240C, strain hsp82, hits give low values 0.994 | S. cerevisiae deletion strains, locus YPL256C, strain CLN2, hits give low values 1.06 | S. cerevisiae deletion strains, locus YPR119W, strain clb2, hits give low values 0.995 | S. cerevisiae deletion strains, locus YPR141C, strain kar3, hits give low values 1 | S. cerevisiae deletion strains, locus YPR163C, strain tif3, hits give low values 1 | S. cerevisiae deletion strains, locus YPR167C, strain met16, hits give low values 1 | S. cerevisiae deletion strains, strain wtn01, hits give low values 0.996 | S. cerevisiae strains, strain wild type, hits give low values 1.01
